Measurements from ChEMBL document CHEMBL3988442, “University of Dundee, Small-Polar-MMV Screening Library” (2021).

Target: T1, Aspartate--tRNA(Asp/Asn) ligase (Mycobacterium tuberculosis (strain ATCC 25618 / H37Rv)) (UniProt P9WFW3); also: in the data most compounds retested in dose-response had high values
T1 sequence (whole entry): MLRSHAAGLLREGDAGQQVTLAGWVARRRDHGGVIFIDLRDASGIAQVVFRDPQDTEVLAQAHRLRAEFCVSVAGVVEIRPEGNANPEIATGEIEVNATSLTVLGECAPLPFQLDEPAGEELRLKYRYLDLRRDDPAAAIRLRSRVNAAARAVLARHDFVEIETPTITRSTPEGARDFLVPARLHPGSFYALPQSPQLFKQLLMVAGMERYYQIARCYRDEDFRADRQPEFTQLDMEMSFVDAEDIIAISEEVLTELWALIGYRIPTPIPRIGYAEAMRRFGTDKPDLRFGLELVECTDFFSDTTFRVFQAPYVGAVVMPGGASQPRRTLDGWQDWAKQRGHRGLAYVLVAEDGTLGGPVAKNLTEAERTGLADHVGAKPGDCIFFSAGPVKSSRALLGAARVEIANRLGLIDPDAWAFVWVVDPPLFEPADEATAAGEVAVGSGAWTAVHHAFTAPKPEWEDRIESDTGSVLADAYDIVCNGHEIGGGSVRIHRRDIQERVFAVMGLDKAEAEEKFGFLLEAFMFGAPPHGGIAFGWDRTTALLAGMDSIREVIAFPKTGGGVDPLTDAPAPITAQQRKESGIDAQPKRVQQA
Test: Assay for Asp RNA synthetase-1 from Mycobacterium tuberculosis
Format: functional
Design: scale not given: direction of the effect not stated beside the values
Settings: 30 µM

SMILES | Percent Effect [%]
COc1ccc(NC(=O)N2CCN(c3ncccn3)CC2)cn1 | -4.63
Cc1cn(-c2ccccc2)nc1NS(=O)(=O)c1cc(C(=O)O)cs1 | 5.52
Cc1nc2ccnn2c(C)c1CCC(=O)N1CCN(C2CC2)CC1 | 3.26
Cc1nnc([C@@H]2CC[C@@H]3[C@@H](CCN3S(=O)(=O)c3cccnc3)O2)o1 | 7.29
CCOC(=O)CN1CCC2(CC1)CC(=O)c1ccc(OC)cc1O2 | -2.78
NC(=O)C1CN(C(=O)Nc2ccccc2SC(F)(F)F)CCO1 (stereo not given) | -5.1
COc1ccc(NC(C)=O)c(N2CCN(C(C)=O)CC2)n1 | 2.32
CC(NC(=O)NCCCn1ccnc1)c1ccc2c(c1)CCC(=O)N2 (stereo not given) | -3.85
Cc1ccc(-c2noc(CN3CCOC(CN(C)C)C3)n2)cc1F (stereo not given) | 3.61
COc1ccc(-c2noc(C(=O)NCCN3CCCCC3)n2)cc1OC | -1.25
CCc1cnc(C)nc1NCCN1CCCCCC1 | 4.13
O=C(c1nc(-c2ccc3cc[nH]c3c2)no1)N1CCCC1 | -0.958
CCc1nc(C2CCCN2CCCS(=O)(=O)c2ccccc2)no1 (stereo not given) | -4.39
Cc1ccc(CNC(=O)Nc2cc(C(F)(F)F)c[nH]c2=O)cn1 | -6.46
Cc1nc(C)n(CC2CCCN(CC(=O)Nc3c(C)n[nH]c3C)C2)n1 (stereo not given) | -1.34
COc1ccc(Cl)cc1C(=O)N1CCOC2(CNCCOC2)C1 (stereo not given) | -0.926
O=C(NCCCn1cncn1)N1CCCC(N2CCCC2)C1 (stereo not given) | 3.5
CC(C)NC(=O)C1CN(C(=O)c2ccco2)CC12CCOCC2 (stereo not given) | 9.32
CN(C(=O)c1ccccc1Cl)C1CCN(c2ccccn2)CC1 | 5.42
CCn1ccnc1CN1CCN(CCC(=O)NC(C)(C)C)CC1C (stereo not given) | -4.35

SMILES | Percent Effect [%]
Cc1noc([C@H]2C[C@@H]3CCN(CC4CC4)C[C@H]3O2)n1 | 6.95
O=C(c1ccc(F)cc1)N1CCN2C[C@H](OCc3ccccn3)C[C@H]2C1 | -1.3
O=C(O)C1(Cc2cc(-c3ccc(F)cc3F)no2)CCOCC1 | 0.819
CC(C)CN1CCN(Cc2nc3ccccc3[nH]2)[C@H]2CS(=O)(=O)C[C@H]21 | 4.05
CC(C(=O)NCc1ccc(N2CCNC(=O)C2)cc1)n1cncn1 (stereo not given) | 3.94
CNC(=O)C1(CCCc2ccncc2)CCCN1 (stereo not given) | 4.78
Cn1cc(CN2CCCC23CCN(C(=O)c2cccn2C)CC3)cn1 | -4.47
CNS(=O)(=O)Cc1ccc(CNC(=O)Nc2cn[nH]c2)cc1 | -0.228
Cc1ccc(-c2nc(CN3CCCC3Cn3cc(C)cn3)no2)cc1 (stereo not given) | 1.48
O=C(NCC1CCS(=O)(=O)C1)c1sccc1-c1ccc(F)cc1 (stereo not given) | -1.09
O=C(NCC1CC1)c1nc(COc2ccc3c(c2)OCO3)no1 | -5.11
CC(C)(C)NC(=O)NC(=O)CNC(C)(C)c1ccc2c(c1)OCCO2 | 0.459
O=C(CN1CCCC1Cn1cccn1)NC1CCOCC1 (stereo not given) | -1.71
COc1ccc(CN2C[C@@H](N(C)Cc3ccco3)[C@H]3OCCC[C@H]32)cc1 | 0.632
O=C(Cn1cc(C(=O)O)ccc1=O)Nc1ccc(Cl)cc1F | -4.96
CCc1nc2n(n1)CC(NCc1nc(C)ccc1O)CC2 (stereo not given) | -1.83
CCc1cnc(N2CCC3(CC2)CN(c2cccnc2)C(=O)CO3)nc1 | 6.49
Cc1ccc(OCCC(=O)N2CCN(c3cnccn3)CC2)cc1C | -0.856
CCN(CC)c1ccc(C(=O)N(C)Cc2c(C)noc2C)cn1 | 3.51
CC(C)c1ncc2c(n1)CN(Cc1nc(-c3cccs3)no1)CC2 | 0.321

Target: Shiga toxin 2 (Escherichia coli O157:H7) (UniProt P09385+P09386)
Test: E. coli 0.157:H7 Shiga Toxin SOP - stx2 screening assay
Format: functional
Design: scale not given: direction of the effect not stated beside the values
Settings: 30 µM

SMILES | Percent Effect [%]
COc1ccc(NC(=O)N2CCN(c3ncccn3)CC2)cn1 | -16.1
Cc1cn(-c2ccccc2)nc1NS(=O)(=O)c1cc(C(=O)O)cs1 | -40
Cc1nc2ccnn2c(C)c1CCC(=O)N1CCN(C2CC2)CC1 | 33
Cc1nnc([C@@H]2CC[C@@H]3[C@@H](CCN3S(=O)(=O)c3cccnc3)O2)o1 | 8.32
CCOC(=O)CN1CCC2(CC1)CC(=O)c1ccc(OC)cc1O2 | 10.6
NC(=O)C1CN(C(=O)Nc2ccccc2SC(F)(F)F)CCO1 (stereo not given) | -11.7
COc1ccc(NC(C)=O)c(N2CCN(C(C)=O)CC2)n1 | -15.1
CC(NC(=O)NCCCn1ccnc1)c1ccc2c(c1)CCC(=O)N2 (stereo not given) | -22.9
Cc1ccc(-c2noc(CN3CCOC(CN(C)C)C3)n2)cc1F (stereo not given) | 24.6
COc1ccc(-c2noc(C(=O)NCCN3CCCCC3)n2)cc1OC | -77.4
CCc1cnc(C)nc1NCCN1CCCCCC1 | -69.6
O=C(c1nc(-c2ccc3cc[nH]c3c2)no1)N1CCCC1 | -77.4
CCc1nc(C2CCCN2CCCS(=O)(=O)c2ccccc2)no1 (stereo not given) | -9.14
Cc1ccc(CNC(=O)Nc2cc(C(F)(F)F)c[nH]c2=O)cn1 | 8.32
Cc1nc(C)n(CC2CCCN(CC(=O)Nc3c(C)n[nH]c3C)C2)n1 (stereo not given) | 32.2
COc1ccc(Cl)cc1C(=O)N1CCOC2(CNCCOC2)C1 (stereo not given) | 11.2
O=C(NCCCn1cncn1)N1CCCC(N2CCCC2)C1 (stereo not given) | 0.153
CC(C)NC(=O)C1CN(C(=O)c2ccco2)CC12CCOCC2 (stereo not given) | 1.11
CN(C(=O)c1ccccc1Cl)C1CCN(c2ccccn2)CC1 | 19.1
CCn1ccnc1CN1CCN(CCC(=O)NC(C)(C)C)CC1C (stereo not given) | 15.4

SMILES | Percent Effect [%]
Cc1noc([C@H]2C[C@@H]3CCN(CC4CC4)C[C@H]3O2)n1 | -8.04
O=C(c1ccc(F)cc1)N1CCN2C[C@H](OCc3ccccn3)C[C@H]2C1 | 10.7
O=C(O)C1(Cc2cc(-c3ccc(F)cc3F)no2)CCOCC1 | -13.5
CC(C)CN1CCN(Cc2nc3ccccc3[nH]2)[C@H]2CS(=O)(=O)C[C@H]21 | -16.9
CC(C(=O)NCc1ccc(N2CCNC(=O)C2)cc1)n1cncn1 (stereo not given) | -118
CNC(=O)C1(CCCc2ccncc2)CCCN1 (stereo not given) | 1.85
Cn1cc(CN2CCCC23CCN(C(=O)c2cccn2C)CC3)cn1 | -10.8
CNS(=O)(=O)Cc1ccc(CNC(=O)Nc2cn[nH]c2)cc1 | -4.62
Cc1ccc(-c2nc(CN3CCCC3Cn3cc(C)cn3)no2)cc1 (stereo not given) | -24.5
O=C(NCC1CCS(=O)(=O)C1)c1sccc1-c1ccc(F)cc1 (stereo not given) | -3.87
O=C(NCC1CC1)c1nc(COc2ccc3c(c2)OCO3)no1 | -58.6
CC(C)(C)NC(=O)NC(=O)CNC(C)(C)c1ccc2c(c1)OCCO2 | 41.7
O=C(CN1CCCC1Cn1cccn1)NC1CCOCC1 (stereo not given) | 13.3
COc1ccc(CN2C[C@@H](N(C)Cc3ccco3)[C@H]3OCCC[C@H]32)cc1 | 4.78
O=C(Cn1cc(C(=O)O)ccc1=O)Nc1ccc(Cl)cc1F | -33.4
CCc1nc2n(n1)CC(NCc1nc(C)ccc1O)CC2 (stereo not given) | 11.7
CCc1cnc(N2CCC3(CC2)CN(c2cccnc2)C(=O)CO3)nc1 | -6.76
Cc1ccc(OCCC(=O)N2CCN(c3cnccn3)CC2)cc1C | -12.8
CCN(CC)c1ccc(C(=O)N(C)Cc2c(C)noc2C)cn1 | 32.5
CC(C)c1ncc2c(n1)CN(Cc1nc(-c3cccs3)no1)CC2 | 13.1
